Assay results published in PubChem BioAssay (NCATS).
Inconclusive results are not listed. Where a call stands in place of a potency, no number is given. Calls of active or inactive are those of the source. Calls come from the whole dose curve; as a rule, active = well fitted cell-killing curve with a large enough effect; inconclusive = small, poorly fitted or top-dose-only effect; inactive = flat fitted curve, though single readings scatter.

test: Cell Viability - LYMP2-012 (AID 982); details: LYMP2-012 lymphoblastoid cell viability qHTS; series mostly up to 92.2 µM;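 note: cellular ATP by luciferase luminescence where a drop means cytotoxicity; cells exposed to compound for one day before reading; nearly all actives have a fitted effect of over 55% in size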
From the text: NIH Chemical Genomics Center [NCGC]
NIH Molecular Libraries Screening Centers Network [MLSCN]
National Institutes of Environmental Health Sciences [NIEHS]
National Toxicology Program [NTP]
We have developed a 1536-well cell-based assay for quantitative high throughput screening (qHTS) against a number of cell lines to determine in vitro cytotoxicity of small molecules. This particular assay uses a human lymphoblastoid cell line (LYMP2-012) purchased from Coriell Institute for Medical Research.
NCGC Assay Protocol Summary:
The CellTiter-Glo luminescent cell viability assay (Promega) is a homogeneous method to measure the number of viable cells in culture. The end point readout of this assay is based on quantitation of intracellular ATP, an indicator of metabolic activity, using the luciferase reaction. Luciferase catalyzes the oxidation of beetle Luciferin to oxyluciferin and light in the presence of ATP. The luminescent signal is proportional to amount of ATP present.
Using the CellTiter-Glo luminescent cell viability assay, the amount of cellular ATP was measured in the lymphoblastoid cell line with complete culture medium following compound treatment for 24 hours. The assay was performed in opaque white Kalypsys 1536-well plates. In the screen, tetraoctylammonium bromide was used as positive control. Library compounds were measured for their ability to cause acute toxicity in the cell line, as reflected by a decrease in intracellular ATP levels, in a concentration-dependent manner. […] AC50 values were determined from concentration-response data modeled with the standard Hill equation.
qHTS protocol for CellTiter Glo lymphoblastoid cellular assay
[Step] [Parameter] [Value] [Description]
1. Reagent; 5 uL; 2500 lymphoblastoid cells/well
2. Time; 5 hr; 37 C incubation
4. Controls; 23 nL; Tetraoctylammonium bromide 6.4pM to 92 uM
5. Time; 24 hr; 37 C incubation
6. Reagent; 5 uL; CellTiter Glo reagent
7. Time; 30 min; Room Temperature
8. Detection; Luminescence; Viewlux plate reader
Keywords: cell viability, cytotoxicity, lymphoblastoid cell line, luminescence, NTPHTS, NTPHTS_NCGC, NIEHS, DSSTox, MLSMR, MLSCN, NIH Roadmap, qHTS, NCGC
Potency is the fitted concentration of half-maximal effect.

| Compound | Potency |
| --- | --- |
| Cc1cc(O)ccc1Cl | inactive |
| O=S(=O)(c1ccc(Cl)cc1)c1ccc(Cl)cc1 | inactive |
| COc1ccc(C(c2ccc(OC)cc2)C(Cl)(Cl)Cl)cc1 | inactive |
| Nc1ccc(Sc2ccc(N)cc2)cc1 | inactive |
| CCCCCCCCc1ccc(O)cc1 | inactive |
| CCOP(=O)(NC(C)C)Oc1ccc(SC)c(C)c1 (stereo unspecified) | inactive |
| CC(C)(O)C(=O)Nc1ccc([N+](=O)[O-])c(C(F)(F)F)c1 | inactive |
| O=C(O)C(Cl)Cl | inactive |
| O=[N+]([O-])c1c(Cl)c(Cl)cc(Cl)c1Cl | inactive |
| CC(=O)[O][Hg][c]1ccccc1 | 501 nM (active) |
| C=CC(=O)NCNC(=O)C=C | inactive |
| OCCCBr | inactive |
| CCCCOC(=O)c1ccccc1C(=O)OCc1ccccc1 | inactive |
| CCCCC(CC)COC(=O)c1ccccc1C(=O)OCC(CC)CCCC (stereo unspecified) | inactive |
| COC(C)(C)CCCC(C)C/C=C/C(C)=C/C(=O)OC(C)C (stereo unspecified) | inactive |
| Nc1ccc(Cl)cc1 | inactive |
| O=[N+]([O-])c1cc([N+](=O)[O-])c2ccccc2c1 | inactive |
| C1CCC(NC2CCCCC2)CC1 | inactive |
| CN(C)NC(=O)CCC(=O)O | inactive |
| CCOCCOC(C)=O | inactive |
| CN(C)[C@@H]1C(=O)C(C(N)=O)=C(O)[C@@]2(O)C(=O)C3=C(O)c4c(O)cccc4[C@@](C)(O)[C@H]3[C@H](O)[C@@H]12 | inactive |
| c1cc2ccc3cccc4ccc(c1)c2c34 | inactive |
| O=C(O)COc1ccccc1 | inactive |
| Nc1ccc([N+](=O)[O-])cc1 | inactive |
| Nc1ccc(Cl)cc1N | inactive |
| O=[N+]([O-])c1c2ccccc2cc2ccccc12 | inactive |
